# Source: PubChem BioAssay (Tox21)
# Unmarked numbers belong to inactive results. Records with an inconclusive call do not appear. Entries that show only a call come without a potency. Calls of active or inactive are those of the source. Unless noted, calls come from the whole dose curve; as a rule, active = well fitted curve in the direction sought with a large enough effect in the repeat runs; inconclusive = weak or mixed curves; inactive = no such curve, though single readings can be large; an effect the other way counts as inactive or inconclusive.
# How the values were obtained:
# [1] = qHTS assay to identify small molecule antagonists of the androgen receptor (AR) signaling pathway using the MDA cell line in the presence of 0.5 nM R1881 - cell viability counter screen (AID 1259242); note: nearly all actives have a fitted effect of over 45% in size; note: potency is the fitted concentration of half-maximal effect
# How it was run: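 Cells seeded at 3,000/well and allowed 5 hr at 37C, 0% CO2 before compound transfer and R1881 (0.5 nM final) addition; 16 hr later, live-cell protease fluorescence indicated cytotoxicity.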
# [2] = molecular target: Androgen receptor (Homo sapiens) (UniProt P10275); test: qHTS assay to identify small molecule antagonists of the androgen receptor (AR) signaling pathway using the MDA cell line in the presence of 0.5 nM R1881 (AID 1259243); note: nearly all actives have a fitted effect of over 50% in size; note: potency is the fitted concentration of half-maximal effect
# Chain of Androgen receptor (Homo sapiens) (P10275 whole entry, looked up): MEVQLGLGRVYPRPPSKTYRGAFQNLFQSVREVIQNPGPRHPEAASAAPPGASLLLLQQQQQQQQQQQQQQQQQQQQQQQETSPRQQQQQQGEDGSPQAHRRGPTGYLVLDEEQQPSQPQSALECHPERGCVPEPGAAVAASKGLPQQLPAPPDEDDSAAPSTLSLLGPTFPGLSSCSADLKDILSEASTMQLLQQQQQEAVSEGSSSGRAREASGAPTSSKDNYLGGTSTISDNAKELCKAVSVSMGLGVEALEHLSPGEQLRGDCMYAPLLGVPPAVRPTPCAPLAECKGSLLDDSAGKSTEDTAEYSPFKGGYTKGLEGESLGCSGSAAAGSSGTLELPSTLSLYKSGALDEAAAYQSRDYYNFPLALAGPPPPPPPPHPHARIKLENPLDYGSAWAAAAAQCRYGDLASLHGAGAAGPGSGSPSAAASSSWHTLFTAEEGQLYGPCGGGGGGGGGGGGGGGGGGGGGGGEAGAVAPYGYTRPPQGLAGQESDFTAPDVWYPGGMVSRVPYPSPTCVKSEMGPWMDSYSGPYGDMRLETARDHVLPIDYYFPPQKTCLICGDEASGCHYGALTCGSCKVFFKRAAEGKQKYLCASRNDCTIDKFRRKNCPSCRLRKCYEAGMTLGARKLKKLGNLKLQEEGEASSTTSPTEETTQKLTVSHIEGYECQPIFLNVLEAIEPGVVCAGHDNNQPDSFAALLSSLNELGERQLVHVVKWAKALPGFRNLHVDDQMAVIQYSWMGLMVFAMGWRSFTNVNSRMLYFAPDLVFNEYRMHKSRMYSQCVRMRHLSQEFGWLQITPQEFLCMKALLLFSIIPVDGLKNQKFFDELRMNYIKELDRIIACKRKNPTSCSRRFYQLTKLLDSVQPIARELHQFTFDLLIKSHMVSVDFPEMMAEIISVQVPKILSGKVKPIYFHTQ
# How it was run: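 Luminescence from an AR/GR-responsive MMTV-luciferase construct in MDA-kb2 breast carcinoma cells, read 30 min after ONE-Glo, following 16 hr co-treatment with compounds and 0.5 nM R1881.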
# [3] = qHTS assay to identify small molecule HDAC inhibitors (AID 1259364);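 note: wild-type HCT-116 cells with endogenous class I/II HDAC activity; top concentration of the series differs between compounds; nearly all actives have a fitted effect of over 45% in size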
# How it was run: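 HCT-116 wt cells, 1,500/well, overnight attach. Compounds (DMSO) 2 h, 37 °C. HDAC-Glo I/II, 30 min RT. Luminescence.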
# [4] = qHTS assay to identify small molecule HDAC inhibitors - cell viability counter screen (AID 1259365); note: series mostly up to about 92 µM; nearly all actives have a fitted effect of over 50% in size
# How it was run: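 Wild-type HCT-116 cells were seeded at 1,500 per well, incubated overnight at 37 C, then exposed to compounds in DMSO for 2hr. Viability was read by CellTiter-Glo luminescence after 30min at room temperature.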
# [5] = qHTS assay to identify small molecule agonists of the sonic hedgehog signaling (Shh) pathway - cell viability counter screen (AID 1259366); note: nearly all actives have a fitted effect of over 50% in size; note: potency is the fitted concentration of half-maximal effect
# How it was run: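 NIH/3T3-derived 3T3 Gli1-Luc cells (stable Gli1-responsive firefly luciferase reporter) were seeded, rested 4 hr at 37 C/5% CO2, then exposed to compounds in DMSO for 24 hr; viability was read by CellTiter-Fluor fluorescence in the same wells.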
# [6] = qHTS assay to identify small molecule agonists of the sonic hedgehog signaling (Shh) pathway (AID 1259368; calls by dose curve; note: series mostly up to about 92 µM; nearly all actives have a fitted effect of over 15% in size)
# How it was run: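 Following a 24 hr incubation with DMSO-dissolved compounds at 37 C, 5% CO2, Gli1-Luc NIH/3T3-derived cells received luciferase reagent for 30 min at room temperature prior to luminescence measurement.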
# [7] = qHTS assay to identify small molecule antagonists of the sonic hedgehog signaling (Shh) pathway (AID 1259369; calls by dose curve; note: nearly all actives have a fitted effect of over 45% in size; note: potency is the fitted concentration of half-maximal effect)
# How it was run: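 Read-out is luminescence from a firefly luciferase gene controlled by the Gli1 response element, in 3T3Gli1-Luc cells pre-incubated 4hr then exposed to compounds and conditioned medium for 24hr.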
# [8] = molecular target: Estrogen receptor beta (Homo sapiens) (UniProt Q92731); test: qHTS assay to identify small molecule agonists of the estrogen receptor beta (ER-beta) signaling pathway (AID 1259377; active = well fitted activation curve with a large enough effect in the signal ratio in the repeat runs, not every such curve was filed as active; the % refers to the signal ratio)
# Chain of Estrogen receptor beta (Homo sapiens) (Q92731 whole entry, looked up): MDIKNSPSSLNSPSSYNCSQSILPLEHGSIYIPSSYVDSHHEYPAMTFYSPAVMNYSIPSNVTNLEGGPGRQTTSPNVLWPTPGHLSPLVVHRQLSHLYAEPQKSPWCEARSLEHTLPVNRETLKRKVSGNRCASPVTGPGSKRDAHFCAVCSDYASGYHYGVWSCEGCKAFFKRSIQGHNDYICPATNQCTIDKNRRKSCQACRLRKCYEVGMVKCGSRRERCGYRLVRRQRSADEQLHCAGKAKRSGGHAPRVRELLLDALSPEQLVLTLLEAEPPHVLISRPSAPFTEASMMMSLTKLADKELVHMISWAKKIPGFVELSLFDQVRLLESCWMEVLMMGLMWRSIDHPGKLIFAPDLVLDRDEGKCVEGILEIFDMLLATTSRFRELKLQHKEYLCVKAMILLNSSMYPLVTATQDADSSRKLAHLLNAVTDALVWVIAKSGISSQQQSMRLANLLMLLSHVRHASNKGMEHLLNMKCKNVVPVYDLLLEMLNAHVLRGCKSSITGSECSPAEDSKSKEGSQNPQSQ
# How it was run: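 ER-beta-UAS-bla HEK293T (GripTite) cells carrying a UAS-driven beta-lactamase reporter, in medium with 2% charcoal-stripped FBS, were exposed to compounds for 16 hr at 37C; LiveBLAzer B/G FRET substrate was then added and fluorescence read after 2 hours at room temperature.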
# [9] = qHTS assay to identify small molecule agonists of the androgen receptor (AR) signaling pathway in the presence of an antagonist - cell viability counter screen (AID 1259379); note: nearly all actives have a fitted effect of over 25% in size; note: potency is the fitted concentration of half-maximal effect;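 for activity change, negative = cytotoxicity: MDA-kb2 human breast cancer cells carrying an MMTV luciferase reporter; series mostly up to about 92 µM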
# How it was run: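 Each compound was tested at 15 concentrations on MDA-kb2 cells in the presence of 3.0uM nilutamide. Viability was measured by CellTiter-Fluor fluorescence after a 16 hr incubation at 37C in a CO2-free atmosphere.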
# [10] = qHTS assay to identify small molecule agonists of the estrogen receptor beta (ER-beta) signaling pathway - cell viability counter screen (AID 1259380); note: nearly all actives have a fitted effect of over 30% in size; note: potency is the fitted concentration of half-maximal effect
# How it was run: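 Compounds dissolved in DMSO were pin-transferred onto ER-beta-UAS-bla HEK293T cells that had settled 6 hr, and exposure ran 16 hr at 37C. Following the reporter read, CellTiter-Glo luminescence after 30 min at room temperature indicated cytotoxicity.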
# [11] = molecular target: Androgen receptor (Homo sapiens) (UniProt P10275); test: qHTS assay to identify small molecule agonists of the androgen receptor (AR) signaling pathway in the presence of an antagonist (AID 1259381; calls by dose curve; note: nearly all actives have a fitted effect of over 15% in size)
# How it was run: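 Plated MDA-kb2 cells (3,000/well) were pre-incubated 5hr, given nilutamide (3.0uM final) or buffer, then dosed with compounds in DMSO at 15 concentrations. Luciferase activity was quantified by luminescence after 16hr at 37C.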
# [12] = qHTS assay to identify small molecule antagonists of the estrogen receptor beta (ER-beta) signaling pathway - cell viability counter screen (AID 1259382); note: nearly all actives have a fitted effect of over 55% in size; note: potency is the fitted concentration of half-maximal effect; for activity change, negative = cytotoxicity: series mostly up to about 92 µM
# How it was run: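 CellTiter-Glo ATP luminescence measured after the LiveBLAzer read in the same wells; ER-beta-UAS-bla HEK293T cells, 16 hr compound treatment with 1nM 17-beta-estradiol agonist at 37C, 5% CO2.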
# [13] = qHTS assay to identify small molecule agonists or antagonists of the thyroid stimulating hormone receptor (TSHR) signaling pathway - wild type cell line counter screen (AID 1259384; calls by dose curve)
# How it was run: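 Wild-type HEK293 cells were plated 18 h at 37 C/5% CO2, pin-dosed with compound plus Ro20-1724 medium, held 30 min at room temperature, then given cAMP-d2 and anti-cAMP-cryptate; fluorescence was read after 1 h. Fifteen concentrations, triplicate.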
# [14] = molecular target: Thyrotropin receptor (Homo sapiens) (UniProt P16473); test: qHTS assay to identify small molecule antagonists of the thyroid stimulating hormone receptor (TSHR) signaling pathway (AID 1259385; calls by dose curve; note: nearly all actives have a fitted effect of over 20% in size; note: potency is the fitted concentration of half-maximal effect)
# Chain of Thyrotropin receptor (Homo sapiens) (P16473 whole entry, looked up): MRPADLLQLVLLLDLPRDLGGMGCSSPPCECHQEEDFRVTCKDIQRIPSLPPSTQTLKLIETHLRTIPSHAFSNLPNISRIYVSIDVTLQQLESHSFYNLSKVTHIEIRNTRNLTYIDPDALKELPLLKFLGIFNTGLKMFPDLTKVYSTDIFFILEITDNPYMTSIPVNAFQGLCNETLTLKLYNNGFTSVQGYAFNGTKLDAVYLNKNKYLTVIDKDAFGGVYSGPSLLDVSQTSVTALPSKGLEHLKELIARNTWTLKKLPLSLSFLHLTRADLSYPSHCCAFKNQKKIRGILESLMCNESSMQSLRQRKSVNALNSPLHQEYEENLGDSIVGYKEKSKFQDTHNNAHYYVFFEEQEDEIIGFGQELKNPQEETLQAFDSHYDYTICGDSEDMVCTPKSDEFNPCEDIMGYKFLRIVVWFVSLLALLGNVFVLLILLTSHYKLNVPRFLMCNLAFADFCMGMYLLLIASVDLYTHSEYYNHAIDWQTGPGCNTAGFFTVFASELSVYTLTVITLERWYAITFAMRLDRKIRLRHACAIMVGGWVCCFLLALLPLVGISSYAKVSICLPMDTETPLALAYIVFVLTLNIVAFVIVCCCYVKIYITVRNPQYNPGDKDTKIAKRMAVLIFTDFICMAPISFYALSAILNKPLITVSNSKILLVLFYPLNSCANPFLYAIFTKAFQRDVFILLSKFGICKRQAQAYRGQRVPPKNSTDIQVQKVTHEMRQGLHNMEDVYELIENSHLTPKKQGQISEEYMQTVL
# How it was run: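 TSHR-HEK293 cells were plated and held 18 h at 37C/5% CO2, then given compound plus Ro20-1724 and stimulated with TSH at 1.5 ng/mL final. After 30 min at room temperature, cAMP was detected with cAMP-d2/anti-cAMP-cryptate (1 h) by fluorescence.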
# [15] = qHTS assay to identify small molecule agonists of the estrogen receptor alpha (ER-alpha) signaling pathway in the presence of an antagonist - cell viability counter screen (AID 1259386);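 note: series mostly up to about 92 µM; cells exposed to compounds for 22 h at 37 °C before the viability read; nearly all actives have a fitted effect of over 30% in size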
# How it was run: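 Using estrogen-depleted VM7Luc4E2 cells, the 15-concentration compound series was applied together with 10.0nM ICI-182,780 and incubated 22hr at 37C/5% CO2. Cell viability was then scored by CellTiter-Fluor.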
# [16] = molecular target: Estrogen receptor (Homo sapiens) (UniProt P03372); test: qHTS assay to identify small molecule antagonists of the estrogen receptor alpha (ER-alpha) signaling pathway using the BG1 cell line in the presence of 0.1 nM 17-beta-estradiol (AID 1259244); note: nearly all actives have a fitted effect of over 50% in size
# Chain of Estrogen receptor (Homo sapiens) (P03372 whole entry, looked up): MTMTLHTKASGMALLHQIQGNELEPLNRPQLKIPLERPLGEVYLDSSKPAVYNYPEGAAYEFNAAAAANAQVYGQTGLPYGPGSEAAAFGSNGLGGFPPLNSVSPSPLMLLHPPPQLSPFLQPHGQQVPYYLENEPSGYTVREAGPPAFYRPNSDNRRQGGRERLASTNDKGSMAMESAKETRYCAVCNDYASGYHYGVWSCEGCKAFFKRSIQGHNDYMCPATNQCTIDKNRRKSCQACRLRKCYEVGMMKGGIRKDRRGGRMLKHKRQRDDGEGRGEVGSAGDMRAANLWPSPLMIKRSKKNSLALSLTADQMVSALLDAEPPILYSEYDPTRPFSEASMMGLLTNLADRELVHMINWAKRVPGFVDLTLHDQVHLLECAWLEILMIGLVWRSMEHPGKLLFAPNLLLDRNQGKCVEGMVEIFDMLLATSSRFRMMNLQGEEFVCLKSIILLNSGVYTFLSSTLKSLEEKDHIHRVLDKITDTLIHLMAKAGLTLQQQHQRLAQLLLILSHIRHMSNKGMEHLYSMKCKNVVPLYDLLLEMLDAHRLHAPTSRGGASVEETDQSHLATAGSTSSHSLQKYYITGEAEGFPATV
# How it was run: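 Luciferase signal from VM7Luc4E2 ERE-reporter cells, co-dosed with test compound and 0.1 nM final 17beta-estradiol for 22 h, read with ONE-Glo.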
# [17] = qHTS assay to identify small molecule phospholipidosis (PLD) inducers (AID 1259344; active = well fitted curve in the direction sought with a large enough effect; an effect the other way counts as inactive or inconclusive)
# How it was run: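 After 4 h attachment on collagen I, HepG2 cells were dosed with compound alongside LipidTOX Red, kept 24 h at 37 C, fixed, and imaged for lamellar phospholipid pits.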
# [18] = molecular target: Estrogen receptor (Homo sapiens) (UniProt P03372); test: qHTS assay to identify small molecule agonists of the estrogen receptor alpha (ER-alpha) signaling pathway in the presence of an antagonist (AID 1259383; calls by dose curve; note: top concentration of the series differs between compounds; nearly all actives have a fitted effect of over 15% in size)
# How it was run: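 Luminescent ERE-luciferase reporter, VM7Luc4E2 cells (endogenous ER-alpha); 10.0nM ICI-182,780 final; 15-point compound titration; 22hr at 37C; ONE-Glo, 30min RT.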
# [19] = qHTS assay to identify small molecule antagonists of the sonic hedgehog signaling (Shh) pathway - cell viability counter screen (AID 1259367); note: nearly all actives have a fitted effect of over 55% in size; note: potency is the fitted concentration of half-maximal effect
# How it was run: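 Conditioned medium drove Shh signaling in 3T3 Gli1-Luc cells exposed to compounds at 37C and 5% CO2. Viability was determined from CellTiter-Fluor fluorescence, with reagent incubated 1 hr after 23 hr of treatment.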
# [20] = molecular target: Estrogen receptor beta (Homo sapiens) (UniProt Q92731); test: qHTS assay to identify small molecule antagonists of the estrogen receptor beta (ER-beta) signaling pathway (AID 1259378; active = well fitted inhibition curve with a large enough effect in the signal ratio in the repeat runs, not every such curve was filed as active; the % refers to the signal ratio; note: potency is the fitted concentration of half-maximal effect)
# How it was run: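 ER-beta-UAS-bla HEK293T (GripTite) cells in 2% charcoal-stripped FBS medium were preincubated 6 hr at 37C, dosed with compound, then stimulated with 1 nM E2 (final) for 16 hr; beta-lactamase reporter read by B/G FRET fluorescence after 2 hr substrate loading.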
compound,measurement,setting,value
N[C@@H](CSSC[C@H](N)C(=O)O)C(=O)O,"viability change, negative = cytotoxic",[1],-1.71% [at 0.349 µM]
same,"activity, negative = inhibition",[2],4.74% [at 0.349 µM]
same,"activity change, negative = inhibition",[3],-1.21% [at 0.349 µM]
same,"activity change, negative = cytotoxicity",[4],2.74% [at 0.349 µM]
same,"viability change, negative = cytotoxic",[5],13.4% [at 0.349 µM]
same,activity change,[6],"-0.169% [at 0.349 µM, active compounds read high]"
same,Potency,[7],0.335 µM (active)
same,activation,[8],5.41% [at 0.348 µM]
same,"activity change, negative = cytotoxicity",[9],0.823% [at 0.35 µM]
same,"activity change, negative = cytotoxicity",[10],3.32% [at 0.349 µM]
same,activation,[11],-0.591% [at 0.349 µM]
same,"activity change, negative = cytotoxicity",[12],-5.72% [at 0.349 µM]
same,cAMP activity change,[13],-6.57% [at 0.349 µM]
same,"activity change, negative = inhibition",[14],0.59% [at 0.349 µM]
same,"activity change, negative = cytotoxicity",[15],7.62% [at 0.349 µM]
CCOC(=O)[C@@](C)(N)Cc1ccc(O)c(O)c1,Potency,[1],inactive
same,Potency,[16],inactive
same,Potency,[17],inactive
same,Potency,[3],inactive
same,Potency,[4],inactive
same,Potency,[5],inactive
same,Potency,[9],inactive
same,Potency,[10],inactive
same,Potency,[12],inactive
same,Potency,[18],inactive
same,outcome,[13],inactive
same,Potency,[15],inactive
C[Si](C)O[Si](C)C,Potency,[1],inactive
same,Potency,[2],inactive
same,Potency,[16],inactive
same,Potency,[5],inactive
same,Potency,[19],inactive
same,Potency,[6],inactive
same,Potency,[7],inactive
same,Potency,[8],inactive
same,Potency,[20],inactive
same,Potency,[9],inactive
same,Potency,[10],inactive
same,Potency,[12],inactive
same,Potency,[18],inactive
same,outcome,[13],inactive
same,Potency,[14],inactive
same,Potency,[15],inactive
CCCOc1sc(C(=O)N2CCC(c3cc(CN)ccc3F)CC2)c(C)c1Br,Potency,[1],39.7 µM (active)
same,Potency,[2],39.7 µM (active)
same,Potency,[5],22.3 µM (active)
same,Potency,[19],25 µM (active)
same,Potency,[6],inactive
same,Potency,[7],inactive
same,Potency,[9],56 µM (active)
same,Potency,[10],28.1 µM (active)
same,Potency,[11],inactive
same,Potency,[12],25 µM (active)
same,Potency,[18],inactive
same,outcome,[13],inactive
same,Potency,[14],56 µM (active)
CC(NCCC(c1ccccc1)c1ccccc1)c1ccccc1 (stereo not given),Potency,[1],21.1 µM (active)
same,Potency,[2],21.1 µM (active)
same,Potency,[3],inactive
same,Potency,[4],inactive
same,Potency,[6],inactive
same,Potency,[7],26.6 µM (active)
same,Potency,[20],26.6 µM (active)
same,Potency,[9],23.7 µM (active)
same,Potency,[10],18.8 µM (active)
same,Potency,[11],inactive
same,Potency,[12],18.8 µM (active)
same,Potency,[18],inactive
same,outcome,[13],inactive
same,Potency,[14],29.8 µM (active)
CCOC(=O)C1=C(C)NC(C)=C(C(=O)OCC)C1c1ccccc1/C=C/C(=O)OC(C)(C)C,Potency,[1],inactive
same,Potency,[2],23.7 µM (active)
same,Potency,[17],inactive
same,Potency,[3],inactive
same,Potency,[4],inactive
same,Potency,[19],29.8 µM (active)
same,Potency,[6],inactive
same,Potency,[7],29.8 µM (active)
same,Potency,[20],inactive
same,Potency,[10],23.7 µM (active)
same,Potency,[11],inactive
same,Potency,[12],inactive
same,Potency,[18],inactive
same,outcome,[13],inactive
same,Potency,[15],inactive
O=C[C@H](O)[C@H](O)[C@H](O)CO,Potency,[1],inactive
same,Potency,[2],inactive
same,Potency,[3],inactive
same,Potency,[4],inactive
same,Potency,[5],inactive
same,Potency,[19],inactive
same,Potency,[6],inactive
same,Potency,[7],inactive
same,Potency,[9],inactive
same,Potency,[10],inactive
same,Potency,[11],inactive
same,Potency,[12],inactive
same,outcome,[13],inactive
same,Potency,[14],inactive
same,Potency,[15],inactive
CC(=O)O[C@@H]1C[C@@H]2CC[C@@]1(C)C2(C)C,Potency,[1],inactive
same,Potency,[2],inactive
same,Potency,[3],inactive
same,Potency,[5],inactive
same,Potency,[19],inactive
same,Potency,[6],inactive
same,Potency,[8],inactive
same,Potency,[20],inactive
same,Potency,[9],inactive
same,Potency,[10],inactive
same,Potency,[11],inactive
same,Potency,[12],inactive
same,outcome,[13],inactive
same,Potency,[14],inactive
same,Potency,[15],inactive
